Experimental data: PubChem BioAssay (Tox21)
Inconclusive results are not listed. Activity calls are given as the source filed them. Unless noted, calls come from the whole dose curve; as a rule, active = well fitted curve in the direction sought with a large enough effect in the repeat runs; inconclusive = weak or mixed curves; inactive = no such curve, though single readings can be large; an effect the other way counts as inactive or inconclusive.

How the values were obtained:
[1] = qHTS assay to identify small molecule agonists of the hypoxia (HIF-1) signaling pathway - cell viability counter screen (AID 1224844; calls by dose curve; note: nearly all actives have a fitted effect of over 50% in size; note: potency is the fitted concentration of half-maximal effect)
Procedure, shortened: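 In this counter screen, HRE-bla ME-180 cell viability after 17 hrs of compound exposure at 37C was read by CellTiter-Glo luminescence, multiplexed with the beta-lactamase reporter measurement.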

[2] = qHTS assay to identify small molecule agonists of H2AX (AID 1224845; active = well fitted activation curve with a large enough effect in the signal ratio in the repeat runs, not every such curve was filed as active; the % refers to the signal ratio)
Procedure, shortened: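 Phospho-H2AX Ser139 measured by HTRF (ex 320 nm; em 665 and 620 nm) after 24 hr antibody incubation. Compounds, 15 concentrations, 0.76% DMSO, were applied to CHO-K1 cells for 3hr at 37C before lysis.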

[3] = qHTS assay to identify small molecule agonists of the hypoxia (HIF-1) signaling pathway (AID 1224846; active = well fitted activation curve with a large enough effect in the signal ratio in the repeat runs, not every such curve was filed as active; the % refers to the signal ratio)
Procedure, shortened: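 ME-180 HRE-bla reporter cells; compounds in DMSO, 17 h at 37C; read-out beta-lactamase via CCF4-AM FRET.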

[4] = qHTS RealTime-Glo MT Cell Viability Assay in HepG2 cells - 24 hour (AID 1224867); note: nearly all actives have a fitted effect of over 50% in size; note: potency is the fitted concentration of half-maximal effect
Procedure, shortened: (§1)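 Luminescence read-out: viable HepG2 cells reduce a prosubstrate to a NanoLuc substrate, giving a signal proportional to live cell number. Reads taken at 0, 8, 16, 24, 32 and 40 h of compound exposure at 37 C.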

[5] = qHTS RealTime-Glo MT Cell Viability Assay in HEK293 cells - 32 hour (AID 1224868); note: nearly all actives have a fitted effect of over 50% in size; note: potency is the fitted concentration of half-maximal effect
Procedure, shortened: (§2)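 Nonlytic real-time viability readout: viable cells convert prosubstrate to NanoLuc substrate, giving luminescence proportional to live cell number. HEK293, 600 cells/well, compound added after 5 h, continuous culture at 37 C.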

[6] = qHTS RealTime-Glo MT Cell Viability Assay in HepG2 cells - 40 hour (AID 1224870); note: nearly all actives have a fitted effect of over 50% in size; note: potency is the fitted concentration of half-maximal effect
Procedure, shortened: (§3)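 Real-time viability: cells seeded at 600 per well together with NanoLuc and cell-permeant prosubstrate, compounds added after 5 h incubation. Luminescence tracked at 0, 8, 16, 24, 32 and 40 h of exposure.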

[7] = A CellTox Green Cytotoxicity Assay to monitor cytotoxicity in HEK293 cells - 40 hour (AID 1224871); note: nearly all actives have a fitted effect of over 45% in size; note: potency is the fitted concentration of half-maximal effect
Procedure, shortened: (§4)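 Real-time, in one plate: 600 HEK293 cells/well with dead-cell DNA dye, pinned compound after 5 h, 37 C incubation over 40 h; viable cells give no appreciable fluorescence.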

[8] = qHTS RealTime-Glo MT Cell Viability Assay in HEK293 cells - 16 hour (AID 1224872); note: nearly all actives have a fitted effect of over 50% in size; note: potency is the fitted concentration of half-maximal effect
Procedure, shortened: as §2

[9] = qHTS RealTime-Glo MT Cell Viability Assay in HepG2 cells - 8 hour (AID 1224873); note: nearly all actives have a fitted effect of over 55% in size
Procedure, shortened: as §3

[10] = qHTS RealTime-Glo MT Cell Viability Assay in HEK293 cells - 40 hour (AID 1224874); details: RealTime-Glo luminescence; max response: active compounds read low; note: nearly all actives have a fitted effect of over 50% in size; note: potency is the fitted concentration of half-maximal effect
Procedure, shortened: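 Kinetic, non-lysing viability readout. Seed HEK293 (600/well) with reagent, incubate 5 h at 37 C/5% CO2, pin 23 nL compound in DMSO, incubate at 37 C, read luminescence at 0, 8, 16, 24, 32, 40 h.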

[11] = A CellTox Green Cytotoxicity Assay to monitor cytotoxicity in HEK293 cells - 24 hour (AID 1224875); note: nearly all actives have a fitted effect of over 45% in size
Procedure, shortened: as §4

[12] = A CellTox Green Cytotoxicity Assay to monitor cytotoxicity in HepG2 cells - 16 hour (AID 1224876); note: nearly all actives have a fitted effect of over 45% in size; note: potency is the fitted concentration of half-maximal effect
Procedure, shortened: (§5)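 Cytotoxicity was tracked as dead-cell DNA fluorescence in HepG2 cells treated with test compounds at 37 C; each time-point value comes from one kinetic series spanning 0, 8, 16, 24, 32 and 40 h.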

[13] = qHTS RealTime-Glo MT Cell Viability Assay in HepG2 cells - 32 hour (AID 1224877); note: nearly all actives have a fitted effect of over 55% in size
Procedure, shortened: as §1

[14] = A CellTox Green Cytotoxicity Assay to monitor cytotoxicity in HepG2 cells - 24 hour (AID 1224878); note: nearly all actives have a fitted effect of over 45% in size; note: potency is the fitted concentration of half-maximal effect
Procedure, shortened: as §5

[15] = A CellTox Green Cytotoxicity Assay to monitor cytotoxicity in HepG2 cells - 40 hour (AID 1224879); note: nearly all actives have a fitted effect of over 40% in size; note: potency is the fitted concentration of half-maximal effect
Procedure, shortened: as §5

[16] = qHTS assay to identify small molecule agonists of H2AX - cell viability counter screen (AID 1224847; calls by dose curve; note: nearly all actives have a fitted effect of over 30% in size; note: potency is the fitted concentration of half-maximal effect)
Procedure, shortened: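 Quantitative HTS viability measurement: CHO-K1 wild-type cells in serum (10% FBS) medium, short 3 hr drug exposure at 37C with 0.76% DMSO, CellTiter-Glo luminescent detection.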

[17] = qHTS assay to identify small molecule antagonists of the estrogen related receptor (ERR) signaling pathway from Tox21 library (AID 1224848); note: nearly all actives have a fitted effect of over 50% in size; note: potency is the fitted concentration of half-maximal effect
Procedure, shortened: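 Luciferase luminescence (ONE-Glo, 30 min room temperature) was the read-out. Cells of the NTP-supplied ERR line, 2,000 per well, were given 6 h at 37 C before compound addition in DMSO and 18 h exposure at 37 C.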

[18] = qHTS assay to identify small molecule agonists of the estrogen related receptor (ERR) signaling pathway from Tox21 library (AID 1224849; calls by dose curve; note: nearly all actives have a fitted effect of over 15% in size); details: ERR reporter cell line, ONE-Glo luciferase, 18 h; at 92.4 µM (top of the series) unless noted
Procedure, shortened: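 Luciferase activity in ERR pathway reporter cells served as the agonist readout; exposure lasted 18 h at 37 C, with ONE-Glo detection after 30 min at room temperature.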

[19] = A CellTox Green Cytotoxicity Assay to monitor cytotoxicity in HEK293 cells - 0 hour (AID 1224869); note: nearly all actives have a fitted effect of over 50% in size
Procedure, shortened: as §4

[20] = biological target: Thyrotropin receptor (Homo sapiens) (UniProt P16473); test: qHTS assay to identify small molecule agonists of the thyroid stimulating hormone receptor (TSHR) signaling pathway (AID 1224843; calls by dose curve; note: nearly all actives have a fitted effect of over 45% in size)
Procedure, shortened: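 Agonist activity read as cAMP rise via d2/cryptate HTRF competition, 1 h room-temperature detection, in HEK293 cells expressing TSHR. Fifteen-point titrations, each run in triplicate, with a 30 min room-temperature incubation beforehand.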
% is set by controls: 0 for no effect and ±100 for the full control effect.

Chain of Thyrotropin receptor (Homo sapiens) (P16473 whole entry, looked up): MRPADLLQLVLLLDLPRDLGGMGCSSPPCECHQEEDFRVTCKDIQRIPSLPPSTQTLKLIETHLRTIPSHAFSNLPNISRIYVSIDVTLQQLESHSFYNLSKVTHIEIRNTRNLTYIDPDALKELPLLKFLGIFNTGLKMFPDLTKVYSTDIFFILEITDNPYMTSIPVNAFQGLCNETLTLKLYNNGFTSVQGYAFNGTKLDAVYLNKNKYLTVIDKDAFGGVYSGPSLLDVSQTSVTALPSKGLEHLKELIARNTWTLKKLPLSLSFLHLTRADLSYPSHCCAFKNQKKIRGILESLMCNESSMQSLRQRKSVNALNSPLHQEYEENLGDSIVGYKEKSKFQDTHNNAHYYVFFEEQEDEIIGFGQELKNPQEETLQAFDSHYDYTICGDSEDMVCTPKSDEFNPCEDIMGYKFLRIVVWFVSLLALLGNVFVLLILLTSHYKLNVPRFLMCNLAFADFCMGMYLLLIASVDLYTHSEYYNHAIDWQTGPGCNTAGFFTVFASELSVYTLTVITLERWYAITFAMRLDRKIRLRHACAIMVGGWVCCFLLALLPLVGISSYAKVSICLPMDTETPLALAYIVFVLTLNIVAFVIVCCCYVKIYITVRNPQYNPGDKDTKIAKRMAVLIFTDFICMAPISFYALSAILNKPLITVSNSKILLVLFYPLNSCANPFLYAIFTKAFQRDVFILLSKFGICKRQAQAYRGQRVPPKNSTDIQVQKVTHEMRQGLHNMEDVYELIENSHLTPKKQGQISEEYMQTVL

CC1=C(CC=O)C(C)(C)CCC1
inactive: Potency [1] | Potency [2] | outcome [3] | Potency [4] | Potency [5] | Potency [6] | Potency [7] | Potency [8] | Potency [9] | max response [10] -9.82% | Potency [11] | Potency [12] | Potency [13] | Potency [14] | Potency [15]

Cc1cc(O)c(C)c(C)c1O
inactive: Potency [1] | Potency [2] | outcome [3] | Potency [16] | Potency [17] | activity change, positive = activation [18] 2.57% [at 42.5 µM] | Potency [4] | Potency [19] | Potency [6] | Potency [9] | Potency [12] | Potency [13] | Potency [14] | Potency [15]

CN1C(C(=O)Nc2ccccn2)=C(O)c2sccc2S1(=O)=O
inactive: Potency [1] | Potency [2] | outcome [3] | Potency [16] | Potency [4] | Potency [5] | Potency [19] | Potency [6] | Potency [7] | Potency [8] | Potency [9] | max response [10] 6.41% | Potency [11] | Potency [12] | Potency [13] | Potency [14] | Potency [15]

CC(C)(C)C(=O)C(=O)O
inactive: Potency [1] | Potency [2] | outcome [3] | Potency [16] | Potency [4] | Potency [5] | Potency [19] | Potency [6] | Potency [7] | Potency [8] | Potency [9] | max response [10] 0.984% | Potency [12] | Potency [13] | Potency [14]

COc1ncnc(NS(=O)(=O)c2ccc(N)cc2)c1OC
inactive: Potency [1] | Potency [2] | Potency [16] | Potency [17] | activity change, positive = activation [18] 1.61% [at 42.5 µM] | Potency [4] | Potency [5] | Potency [19] | Potency [6] | Potency [7] | Potency [9] | max response [10] -0.242% | Potency [11] | Potency [13]

COc1ccc(OC(=O)N(CC(=O)O)Cc2ccc(OCCc3nc(-c4ccccc4)oc3C)cc2)cc1
inactive: Potency [20] | outcome [3] | activity change, positive = activation [18] -6.74% [at 42.5 µM] | Potency [4] | Potency [5] | Potency [19] | Potency [6] | Potency [7] | Potency [8] | Potency [9] | max response [10] -9.99% | Potency [11] | Potency [12] | Potency [13] | Potency [14] | Potency [15]
active: Potency [16] 27.7 µM

CN(C(=O)CN(CCO)CC(=O)N(C)C(C)(C)Cc1ccccc1)C(C)(C)Cc1ccccc1
active: Potency [5] 19 µM | Potency [7] 23.9 µM | Potency [10] 19 µM | Potency [12] 23.9 µM | Potency [14] 23.9 µM | Potency [15] 23.9 µM
inactive: Potency [1] | Potency [2] | activity change, positive = activation [18] -27.5% [at 42.5 µM] | Potency [19]

C[C@@H](O[C@H]1OCCN(Cc2n[nH]c(=O)[nH]2)[C@H]1c1ccc(F)cc1)c1cc(C(F)(F)F)cc(C(F)(F)F)c1
active: Potency [1] 21.3 µM | Potency [17] 23.7 µM | Potency [4] 21.3 µM | Potency [5] 16.9 µM | Potency [6] 21.3 µM | Potency [8] 19 µM | Potency [10] 16.9 µM | Potency [12] 16.9 µM | Potency [14] 15.1 µM | Potency [15] 16.9 µM
inactive: activity change, positive = activation [18] -53.3% [at 42.5 µM]

C=C(C)[C@@H]1CCC2=CCC[C@@H](C)[C@]2(C)C1
inactive: Potency [1] | outcome [3] | Potency [16] | Potency [17] | activity change, positive = activation [18] -7.47% | Potency [4] | Potency [5] | Potency [19] | Potency [6] | Potency [7] | Potency [8] | Potency [9] | max response [10] 0.724% | Potency [11] | Potency [13]

O=c1cc(-c2ccccc2)oc2ccc3ccccc3c12
active: Potency [1] 24.5 µM | Potency [16] 25.3 µM | activity change, positive = activation [18] -35% | Potency [12] 24.5 µM | Potency [14] 24.5 µM | Potency [15] 17.4 µM
inactive: outcome [3] | Potency [17] | Potency [4] | Potency [5] | Potency [19] | Potency [6] | Potency [8] | Potency [9] | max response [10] -4.42% | Potency [11] | Potency [13]

Nc1ccc(N=Nc2ccccc2)c(N)c1
inactive: Potency [1] | outcome [3] | Potency [19] | Potency [6] | Potency [7] | Potency [11] | Potency [13] | Potency [14] | Potency [15]
active: Potency [16] 98.6 µM | Potency [5] 42.7 µM | Potency [8] 42.7 µM | Potency [10] 38.1 µM

O=c1cc(-c2ccccc2)oc2cc(O)cc(O)c12
inactive: Potency [1] | Potency [2] | Potency [19] | Potency [9] | Potency [11] | Potency [12]

CCC(=O)C1CC(C(C)C)CC=C1C (stereo not drawn)
inactive: Potency [2] | Potency [16] | Potency [17] | activity change, positive = activation [18] 5.57% | Potency [4] | Potency [5] | Potency [19] | Potency [6] | Potency [7] | Potency [8] | Potency [9] | max response [10] 9.7% | Potency [11] | Potency [13] | Potency [14] | Potency [15]

CC(=O)c1ccc([N+](=O)[O-])cc1
inactive: Potency [2] | outcome [3] | Potency [16] | Potency [17] | activity change, positive = activation [18] 1.22% | Potency [4] | Potency [5] | Potency [19] | Potency [6] | Potency [7] | Potency [9] | max response [10] 11.2% | Potency [11] | Potency [12] | Potency [13] | Potency [14] | Potency [15]

O=C(O)CCCCCCCCCCCBr
inactive: Potency [2] | outcome [3] | Potency [16] | Potency [17] | Potency [4] | Potency [5] | Potency [19] | Potency [6] | Potency [8] | Potency [9] | max response [10] -7.89% | Potency [11] | Potency [12] | Potency [13] | Potency [14] | Potency [15]
